# According to PubChem BioAssay:
# Calls of active or inactive are those of the source. Unless noted, how the calls were made is not given here.
# Experiments:
# [1] = resazurin metabolic signal in HepG2 cells – cell-based, resazurin fluorescence, 24 h, PK04 Diversity Set, profiling panel (AID 1172); conditions: HepG2 viability, higher = more signal; further: test concentration not given here
# [2] = budding yeast growth changes without added modifier – OD600, strain BY4716, 24 h, basal condition, primary screen (AID 1173); conditions: S. cerevisiae BY4716 growth, OD600, 24 h; higher = more signal, called active from +8 up or from −8 down
# [3] = viability profiling in MM1S myeloma cells – cell-based, resazurin fluorescence, basal, 24 h, PK04 Diversity Set, profiling panel (AID 1174); conditions: higher = more signal, called active from +8 up or from −8 down;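 further: MM1S multiple myeloma cell line; test concentration not given here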
# [4] = biological target: Dihydroorotate dehydrogenase (quinone), mitochondrial (Plasmodium falciparum (isolate 3D7)) (UniProt Q08210); experiment: inhibition of P. falciparum DHODH – biochemical, C-terminal His tag, absorbance 600 nm, primary screen (AID 1175); conditions: PfDHODH enzyme, DCIP absorbance 600 nm; higher = more signal, called active from +8 up or from −8 down;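 further: recombinant parasite enzyme with a five histidine tag at its C terminus; test concentration not given here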
# [5] = inhibition of PAO1 biofilm formation – strain PAO1, LB-PBS medium, absorbance 600 nm, primary screen (AID 1176); further: test concentration not given here; conditions: P. aeruginosa PAO1 growth/biofilm, A600, 12 h; higher = more signal
# [6] = growth modulation of vineyard yeast isolate – strain RM11-1a, OD600, basal, 24 h, primary screen (AID 1177);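 further: cultures grown under basal conditions with no added stressor; test concentration not given here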; conditions: S. cerevisiae RM11-1a growth, OD600, 24 h; higher = more signal, called active from +8 up or from −8 down
# [7] = growth of efflux-deficient E. coli DRC39 – strain DRC39, OD650, 24 h, E. coli filamentation inducers, primary screen (AID 1178);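 further: growth measured as culture turbidity by optical density at 650 nm; test concentration not given here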; conditions: E. coli DRC39 acrAB, higher = more signal, called active from +8 up or from −8 down
# [8] = growth of efflux-deficient E. coli DRC39 – strain DRC39, OD650, 48 h, E. coli filamentation inducers, primary screen (AID 1179);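 further: screen aims at cell division blockers that make cells filament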; conditions: E. coli DRC39 delta-acrAB growth, higher = more signal, called active from +8 up or from −8 down
# [9] = viability profiling in RPMI8226 myeloma cells – cell-based, resazurin fluorescence, basal, 24 h, PK04 Diversity Set, profiling panel (AID 1180); conditions: higher = more signal;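 further: RPMI8826 multiple myeloma cell line at 5000 cells per well; test concentration not given here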
# [10] = biological target: E3 ubiquitin-protein ligase XIAP (Homo sapiens) (UniProt P98170); experiment: small molecules binding XIAP protein – biophysical, small-molecule microarray, fluorescence 635 nm, primary screen (AID 1181); conditions: higher = more signal;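 further: score merges 667 nm emission and signal to noise over triplicate slides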
# E3 ubiquitin-protein ligase XIAP (Homo sapiens), sequence (P98170 whole entry, looked up): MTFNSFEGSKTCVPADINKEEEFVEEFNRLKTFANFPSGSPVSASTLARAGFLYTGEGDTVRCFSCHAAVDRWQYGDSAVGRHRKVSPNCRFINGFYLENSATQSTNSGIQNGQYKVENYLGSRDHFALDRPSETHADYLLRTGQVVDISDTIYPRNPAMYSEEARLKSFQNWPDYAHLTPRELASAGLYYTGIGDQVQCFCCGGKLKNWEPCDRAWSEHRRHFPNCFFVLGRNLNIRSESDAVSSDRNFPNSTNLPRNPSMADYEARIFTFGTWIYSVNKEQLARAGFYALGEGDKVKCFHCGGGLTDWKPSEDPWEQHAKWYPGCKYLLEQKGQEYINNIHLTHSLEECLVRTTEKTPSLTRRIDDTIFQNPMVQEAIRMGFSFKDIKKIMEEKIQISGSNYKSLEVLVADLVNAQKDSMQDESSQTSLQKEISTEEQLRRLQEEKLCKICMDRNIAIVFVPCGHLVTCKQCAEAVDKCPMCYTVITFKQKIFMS
# Dihydroorotate dehydrogenase (quinone), mitochondrial (Plasmodium falciparum (isolate 3D7)), sequence (Q08210 whole entry, looked up): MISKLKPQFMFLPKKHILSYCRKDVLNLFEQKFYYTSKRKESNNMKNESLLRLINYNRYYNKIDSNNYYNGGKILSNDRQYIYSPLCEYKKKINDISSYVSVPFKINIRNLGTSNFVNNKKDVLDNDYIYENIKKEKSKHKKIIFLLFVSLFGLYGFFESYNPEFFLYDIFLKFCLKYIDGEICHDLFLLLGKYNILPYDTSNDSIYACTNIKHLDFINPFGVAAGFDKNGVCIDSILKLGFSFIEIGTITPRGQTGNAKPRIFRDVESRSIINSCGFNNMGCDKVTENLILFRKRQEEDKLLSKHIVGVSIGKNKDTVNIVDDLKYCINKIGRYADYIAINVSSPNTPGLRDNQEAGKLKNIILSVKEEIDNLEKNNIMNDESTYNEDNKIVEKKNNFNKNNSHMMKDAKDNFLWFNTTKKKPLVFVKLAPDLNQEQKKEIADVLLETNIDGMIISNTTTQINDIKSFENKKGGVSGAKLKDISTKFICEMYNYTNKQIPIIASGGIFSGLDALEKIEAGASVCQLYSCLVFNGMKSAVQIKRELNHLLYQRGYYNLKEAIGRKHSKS
Structure (SMILES),z-score [1],z-score [2],z-score [3],composite z-score [4],z-score [5],z-score [6],z-score [7],z-score [8],z-score [9],composite z-score [10]
OCCCC1=CC(c2ccc(CN3CCCC3)cc2)N(Cc2cccc(OC(F)(F)F)c2)CC1 (stereo not given),-2.32,-5.01 (inactive),-6.82 (inactive),-1.2 (inactive),0.318 (inactive),0.195 (inactive),-1 (inactive),-1.83 (inactive),-5.61,0.215
C=C(CCCC)/C(=C/C[C@H](OC(=O)c1ccncc1)c1ccc(OCCO)cc1)c1cnc2ccccc2c1,1.08,-1.28 (inactive),-0.0114 (inactive),-2.89 (inactive),0.391 (inactive),0.51 (inactive),0.709 (inactive),0.258 (inactive),1.04,-0.122
C=C(CCCC)C(=O)CC[C@@H](OC(=O)c1ccccc1-c1ccccc1C(=O)O)c1ccccc1OCCO,-0.174,-2.49 (inactive),-0.608 (inactive),-1.35 (inactive),0.118 (inactive),-1.61 (inactive),0.625 (inactive),0.403 (inactive),-1.49,0.269
COC(=O)[C@@]1(Cc2ccccc2)[C@H]2c3cc(C(=O)N4CCCC4)n(Cc4ccc(OC)c(OC)c4)c3C[C@H]2CN1C(=O)c1ccccc1,0.181,1.58 (inactive),-0.466 (inactive),0.263 (inactive),0.0944 (inactive),1.72 (inactive),-0.372 (inactive),0.352 (inactive),-0.172,0.0589
CC=CC(O)C1C=CC2C(=O)NC(=O)C2N1Nc1ccc(Cl)cc1Cl (stereo not given),-1.2,-11.4 (active),-1.53 (inactive),0.733 (inactive),0.723 (inactive),1.52 (inactive),-0.427 (inactive),-0.356 (inactive),-1.68,-0.113
CCCCC(O)C1C=CC2C(=O)N(c3ccccc3)C(=O)C2N1Nc1ccc(C#N)cc1 (stereo not given),-0.438,-1.03 (inactive),0.0125 (inactive),0.318 (inactive),0.999 (inactive),0.63 (inactive),0.172 (inactive),-0.465 (inactive),0.628,0.169
CC(C)=CCCC(C)=CC(O)C1C=CC2C(=O)NC(=O)C2N1Nc1ccc(Cl)cc1Cl (stereo not given),-1.66,-4.77 (inactive),-1.56 (inactive),0.112 (inactive),1.01 (inactive),0.432 (inactive),-0.0552 (inactive),-0.797 (inactive),-1.73,-0.0326
CC(C)C(=C=CC[C@H](O)c1ccccc1OCCO)C[C@H](O)c1cc(Cl)cc(Cl)c1O,0.271,-5.59 (inactive),-0.702 (inactive),-2 (inactive),0.731 (inactive),-0.17 (inactive),0.215 (inactive),-0.0849 (inactive),-0.628,-0.0448
COCCCNC(=O)[C@@]1(CCC(=O)OC(C)(C)C)COC(c2ccc(OCCCO)cc2)=N1,1.18,-0.579 (inactive),1.27 (inactive),-0.176 (inactive),-0.978 (inactive),-0.561 (inactive),0.391 (inactive),0.624 (inactive),0.928,-0.0272
CC(C)NC(=O)[C@@]1(c2ccc([N+](=O)[O-])cc2)CC(=O)N(CC23CC4CC(CC(C4)C2)C3)[C@@H]1c1ccc(CO)cc1,-1.21,-0.692 (inactive),-2.06 (inactive),-0.257 (inactive),0.792 (inactive),0.311 (inactive),-0.502 (inactive),-0.655 (inactive),-3.14,-0.0295
CCOC(=O)C[C@H]1[C@H](OC(=O)c2cc3ccccc3oc2=O)[C@@H](NC(=O)CC(C)C)c2cc(OCCCO)ccc2N1C(=O)Cc1ccc(OC)cc1,-0.74,-0.628 (inactive),-0.233 (inactive),-0.144 (inactive),-0.423 (inactive),-0.746 (inactive),-0.715 (inactive),-1.18 (inactive),-0.72,-0.284
COC(=O)C[C@H]1O[C@@]2(C[C@@H]1[Si](C)(C)C)C(=O)N(C)c1ccccc12,0.791,-3.71 (inactive),1.41 (inactive),-0.655 (inactive),0.826 (inactive),-3.42 (inactive),2.3 (inactive),0.92 (inactive),0.904,-0.0966
COc1cc(C(O)C2C=CC3C(=O)N(c4ccccc4)C(=O)C3N2Nc2ccccc2F)cc(OC)c1OC (stereo not given),-0.514,0.886 (inactive),-0.565 (inactive),0.0998 (inactive),0.437 (inactive),0.881 (inactive),-0.631 (inactive),-0.765 (inactive),-0.17,0.081
COc1ccc(C(=O)Nc2ccc(CN3C(=O)[C@@]4(O[C@@H](CCn5cc(CCO)nn5)[C@H]([Si](C)(C)c5ccc(OC)cc5)[C@H]4C)c4ccccc43)cc2)cc1,-3.26,-5.03 (inactive),-4.02 (inactive),0.483 (inactive),0.863 (inactive),2.47 (inactive),1.07 (inactive),-0.101 (inactive),-3.35,-0.0871
CCCCC(O)C1C=CC2C(=O)N(c3ccccc3)C(=O)C2N1Nc1ccc([N+](=O)[O-])cc1 (stereo not given),0.172,-0.485 (inactive),0.519 (inactive),0.0188 (inactive),1.03 (inactive),-0.385 (inactive),0.356 (inactive),0.282 (inactive),-0.354,-0.156
COC(=O)[C@@]1(Cc2ccc(OC)cc2)[C@H]2c3cc(C(=O)N4CCCC4)n(Cc4ccc(Cl)c(C(F)(F)F)c4)c3C[C@H]2CN1C(=O)c1ccccc1,0.27,0.681 (inactive),-0.267 (inactive),-0.902 (inactive),0.135 (inactive),0.276 (inactive),-0.88 (inactive),0.404 (inactive),-0.859,-0.064
C=CC[C@@]1(C(=O)N(C)C)N=C(c2ccc(OCCCO)cc2)O[C@@H]1c1ccccc1CN=[N+]=[N-],-0.0494,-0.266 (inactive),-0.138 (inactive),0.59 (inactive),-0.345 (inactive),0.586 (inactive),0.159 (inactive),0.374 (inactive),-0.368,-0.163
COC(=O)[C@]1(Cc2ccccc2)N=C(c2ccc(OCCCO)cc2)O[C@@H]1c1ccccc1CN=[N+]=[N-],-4.19,-0.813 (inactive),-8.88 (active),1.94 (inactive),1.84 (inactive),2.72 (inactive),1.28 (inactive),-0.88 (inactive),-7.14,0.0159
CC1CC/C=C\[C@H]2OC34C=CCN(C(C)(C)C)C(=O)[C@H]3N(CCCO)C(=O)[C@@H]4C2C(=O)O1 (stereo not given in full),-0.216,1 (inactive),-0.32 (inactive),-0.555 (inactive),0.261 (inactive),0.0605 (inactive),-0.282 (inactive),-0.52 (inactive),0.276,-0.02
CN(C)CCCC[C@@H]1NC(=O)[C@@H]2C[C@H](C(=O)NCCCCCN)[C@H](c3cccc(OCCO)c3)N2C1=O,0.881,-0.985 (inactive),1.49 (inactive),-0.417 (inactive),0.531 (inactive),-2.59 (inactive),2.01 (inactive),2.02 (inactive),0.819,-0.184
CC(C)(C)N1CC=CC23O[C@@H]4/C=C\CCCOC(=O)C4[C@H]2C(=O)N(CCCO)[C@@H]3C1=O (stereo not given in full),0.0873,0.111 (inactive),0.0928 (inactive),-2.08 (inactive),-0.236 (inactive),-1.06 (inactive),0.0362 (inactive),-0.205 (inactive),-0.0182,-0.0626
C=CCC(OC(C)=O)[C@@H]1[C@@H](N(Cc2cccc3ccccc23)C(=O)Cc2ccc(OC)cc2)c2cc(OCCCO)ccc2N1C(=O)c1ccc2ccccc2c1 (stereo not given in full),0.74,-1.57 (inactive),0.435 (inactive),-0.775 (inactive),-0.37 (inactive),-0.958 (inactive),1.22 (inactive),0.56 (inactive),1.17,-0.123
COc1ccc(C(O)C2C=CC3C(=O)NC(=O)C3N2Nc2ccc(Cl)cc2Cl)c2ccccc12 (stereo not given),-2.19,-9.94 (active),-0.423 (inactive),0.167 (inactive),1.28 (inactive),0.361 (inactive),-0.0977 (inactive),-0.626 (inactive),-1.09,-0.0118
O=C1C[C@]2(c3ccc([N+](=O)[O-])cc3)C(=O)N(C3CC3)c3cc(CO)ccc3[C@H]2N1C1CCCCC1,0.277,0.462 (inactive),-0.0174 (inactive),-3.75 (inactive),0.475 (inactive),0.3 (inactive),0.0977 (inactive),0.284 (inactive),-0.34,-0.0286
CC(C)=CCCC=C(C)C(O)C1C=CC2C(=O)N(c3ccccc3)C(=O)C2N1Nc1ccc(C#N)cc1 (stereo not given),-1.53,-0.101 (inactive),-1.79 (inactive),-1.49 (inactive),1.36 (inactive),-1.63 (inactive),-0.0959 (inactive),0.65 (inactive),-2.19,0.146
CCOC(=O)C1=CC[C@@H](c2ccccc2)N(S(=O)(=O)c2ccc(C)cc2)[C@H]1c1ccccc1I,0.76,1.25 (inactive),-0.0131 (inactive),-0.158 (inactive),1.05 (inactive),-0.217 (inactive),0.254 (inactive),0.202 (inactive),-1.16,-0.123
